Laboratory results as given in ChEMBL document CHEMBL2218924, “A broad activity screen in support of a chemogenomic map for kinase signalling research and drug discovery” (Biochem J, 2013).

The molecules below were run against Tyrosine-protein kinase Lyn (Homo sapiens) (UniProt P07948). Conditions: at 10 µM.
Sequence of Tyrosine-protein kinase Lyn (Homo sapiens) (P07948 2-512 limits assumed): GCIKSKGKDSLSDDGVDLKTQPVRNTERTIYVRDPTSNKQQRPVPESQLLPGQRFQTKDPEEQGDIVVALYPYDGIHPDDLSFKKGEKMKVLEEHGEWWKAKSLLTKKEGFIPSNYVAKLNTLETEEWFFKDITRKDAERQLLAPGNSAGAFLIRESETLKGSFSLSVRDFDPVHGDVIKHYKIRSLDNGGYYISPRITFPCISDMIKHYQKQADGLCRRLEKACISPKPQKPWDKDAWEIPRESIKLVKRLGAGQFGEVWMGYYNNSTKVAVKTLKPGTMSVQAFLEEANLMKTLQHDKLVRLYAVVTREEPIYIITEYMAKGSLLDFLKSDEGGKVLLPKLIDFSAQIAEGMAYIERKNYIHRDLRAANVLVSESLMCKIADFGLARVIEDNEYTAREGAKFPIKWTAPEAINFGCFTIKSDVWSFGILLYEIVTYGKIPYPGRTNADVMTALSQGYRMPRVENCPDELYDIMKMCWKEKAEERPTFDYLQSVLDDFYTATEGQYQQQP

| SMILES | residual activity [%] |
| --- | --- |
| COc1cc2c(cc1OC)-c1n[nH]c(Nc3cccc(F)c3)c1C2 | 6 |
| NC(=O)c1cccc(-c2cc(Nc3ccc(OC(F)(F)F)cc3)ncn2)c1 | 82 |
| N#C/C(=C\c1ccc(O)c(O)c1)C(=O)NCc1ccccc1 | 70 |
| COc1ccc(Cl)cc1NC(=O)Nc1cc(C)nc2ccccc12 | 87 |
| CC(C)(C)c1nc2c3ccc(F)cc3c3c(=O)[nH]ccc3c2[nH]1 | 20 |
| O=c1c(-c2ccc(F)cc2)c(-c2ccncc2)[nH]n1-c1ccc(Cl)cc1 | 38 |
| O=C1NC(=O)C(c2cn(CCCO)c3ncccc23)=C1c1cnccn1 | 70 |
| O=C(Nc1ccc(Cl)cc1)c1ccccc1NCc1ccncc1 | 2 |
| NC(=O)Nc1sc(-c2ccc(F)cc2)cc1C(N)=O | 1 |
| Oc1cccc(-c2nc(N3CCOCC3)c3oc4ncccc4c3n2)c1 | 57 |
| CN([C@@H](Cc1ccc(OS(=O)(=O)c2cccc3cnccc23)cc1)C(=O)N1CCN(c2ccccc2)CC1)S(=O)(=O)c1cccc2cnccc12 | 59 |

Each molecule was assayed against Mitogen-activated protein kinase 3 (Homo sapiens) (UniProt P27361). Conditions: at 1 µM.
Sequence of Mitogen-activated protein kinase 3 (Homo sapiens) (P27361 whole entry): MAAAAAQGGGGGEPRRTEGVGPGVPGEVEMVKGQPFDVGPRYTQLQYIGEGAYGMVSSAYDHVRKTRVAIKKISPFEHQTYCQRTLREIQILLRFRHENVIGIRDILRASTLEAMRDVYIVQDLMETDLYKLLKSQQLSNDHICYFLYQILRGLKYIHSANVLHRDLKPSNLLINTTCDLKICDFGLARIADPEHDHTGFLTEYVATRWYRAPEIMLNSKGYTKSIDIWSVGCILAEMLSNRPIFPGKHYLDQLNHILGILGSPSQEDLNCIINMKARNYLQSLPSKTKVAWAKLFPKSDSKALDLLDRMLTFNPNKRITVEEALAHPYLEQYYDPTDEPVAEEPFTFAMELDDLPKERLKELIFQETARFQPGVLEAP

| SMILES | residual activity [%] |
| --- | --- |
| O=c1cc(N2CCOCC2)oc2c(-c3ccccc3)cccc12 | 78 |
| CC(C)[C@H](CO)Nc1nc(Nc2cc(N)cc(Cl)c2)c2ncn(C(C)C)c2n1 | 91 |
| Cn1sc(=O)n(Cc2ccccc2)c1=O | 83 |
| Nc1ncnc2c1cnn2-c1ccccc1 | 82 |
| COc1ccc(COc2ccc(Cc3cnc(N)nc3N)cc2OC)cc1 | 100 |
| Fc1ccc(-c2nc3n(c2-c2ccncc2)CCS3)cc1 | 138 |
| Cn1c2ccccc2c2c3c(c4c5ccccc5n(CCC#N)c4c21)CNC3=O | 52 |
| CCOC(=O)c1c(C)[nH]c(/C=C2\C(=O)Nc3ccccc32)c1C | 81 |
| N#C/C(=C\c1ccc(O)c(O)c1)C(=O)NCc1ccccc1 | 77 |
| CC(C)(C)c1nc2c3ccc(F)cc3c3c(=O)[nH]ccc3c2[nH]1 | 47 |
| NC(=O)c1ccc(-c2nc(-c3ccc4c(c3)OCCO4)c(-c3ccccn3)[nH]2)cc1 | 96 |
| O=C(Nc1ccc(Cl)cc1)c1ccccc1NCc1ccncc1 | 77 |
| NC(=O)Nc1sc(-c2ccc(F)cc2)cc1C(N)=O | 80 |
| Oc1cccc(-c2nc(N3CCOCC3)c3oc4ncccc4c3n2)c1 | 83 |

What follows are molecules tested against Mitogen-activated protein kinase 3 (Homo sapiens) (UniProt P27361). Conditions: at 10 µM.

| SMILES | residual activity [%] |
| --- | --- |
| CN(C)S(=O)(=O)c1ccc2c(c1)/C(=C/c1cc3c([nH]1)CCCC3)C(=O)N2 | 88 |
| O=c1cc(N2CCOCC2)oc2c(-c3ccccc3)cccc12 | 73 |
| Nc1nccc(-c2c(-c3ccc(F)cc3)ncn2C2CCNCC2)n1 | 35 |
| CC(C)[C@H](CO)Nc1nc(Nc2cc(N)cc(Cl)c2)c2ncn(C(C)C)c2n1 | 82 |
| O=S(=O)(NCCNC/C=C/c1ccc(Br)cc1)c1cccc2cnccc12 | 70 |
| Cn1sc(=O)n(Cc2ccccc2)c1=O | 92 |
| Nc1ncnc2c1cnn2-c1ccccc1 | 80 |
| COc1ccc(COc2ccc(Cc3cnc(N)nc3N)cc2OC)cc1 | 76 |
| Fc1ccc(-c2nc3n(c2-c2ccncc2)CCS3)cc1 | 92 |
| CCOC(=O)c1c(C)[nH]c(/C=C2\C(=O)Nc3ccccc32)c1C | 91 |
| COc1cc2c(cc1OC)-c1n[nH]c(Nc3cccc(F)c3)c1C2 | 76 |
| N#C/C(=C\c1ccc(O)c(O)c1)C(=O)NCc1ccccc1 | 65 |
| CC(C)(C)c1nc2c3ccc(F)cc3c3c(=O)[nH]ccc3c2[nH]1 | 64 |
| O=c1c(-c2ccc(F)cc2)c(-c2ccncc2)[nH]n1-c1ccc(Cl)cc1 | 66 |
| O=C(Nc1ccc(Cl)cc1)c1ccccc1NCc1ccncc1 | 80 |
| Oc1cccc(-c2nc(N3CCOCC3)c3oc4ncccc4c3n2)c1 | 87 |

The molecules below were run against Mitogen-activated protein kinase 1 (Homo sapiens) (UniProt P28482). Conditions: at 1 µM.
Sequence of Mitogen-activated protein kinase 1 (Homo sapiens) (P28482 whole entry): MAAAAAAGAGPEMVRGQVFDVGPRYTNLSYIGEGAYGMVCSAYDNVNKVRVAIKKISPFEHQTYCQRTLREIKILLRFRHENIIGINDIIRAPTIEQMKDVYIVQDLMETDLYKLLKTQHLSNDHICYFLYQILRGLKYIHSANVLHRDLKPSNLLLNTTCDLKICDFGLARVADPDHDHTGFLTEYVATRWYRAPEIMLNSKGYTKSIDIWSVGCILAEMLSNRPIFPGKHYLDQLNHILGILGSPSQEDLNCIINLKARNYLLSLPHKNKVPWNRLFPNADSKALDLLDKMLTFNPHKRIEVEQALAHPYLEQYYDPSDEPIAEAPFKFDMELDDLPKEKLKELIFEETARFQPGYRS

| SMILES | residual activity [%] |
| --- | --- |
| Nc1n[nH]c2nc3ccccc3nc12 | 123 |
| Cn1sc(=O)n(Cc2ccccc2)c1=O | 95 |
| O=C1Cc2c([nH]c3ccc([N+](=O)[O-])cc23)-c2ccccc2N1 | 109 |
| Cc1cc(C)c(/C=C2\C(=O)Nc3ccccc32)[nH]1 | 98 |
| Cn1c2ccccc2c2c3c(c4c5ccccc5n(CCC#N)c4c21)CNC3=O | 48 |
| CCOC(=O)c1c(C)[nH]c(/C=C2\C(=O)Nc3ccccc32)c1C | 100 |
| COc1cc2c(cc1OC)-c1n[nH]c(Nc3cccc(F)c3)c1C2 | 103 |
| O=c1c(-c2ccc(F)cc2)c(-c2ccncc2)[nH]n1-c1ccc(Cl)cc1 | 122 |
| NC(=O)Nc1sc(-c2ccc(F)cc2)cc1C(N)=O | 108 |
| Oc1cccc(-c2nc(N3CCOCC3)c3oc4ncccc4c3n2)c1 | 122 |

The molecules below were run against Mitogen-activated protein kinase 1 (Homo sapiens) (UniProt P28482). Conditions: at 10 µM.

| SMILES | residual activity [%] |
| --- | --- |
| N#Cc1c(NC(=O)c2cccc3ccccc23)sc2c1CCCC2 | 92 |
| CC(C)[C@H](CO)Nc1nc(Nc2cc(N)cc(Cl)c2)c2ncn(C(C)C)c2n1 | 66 |
| Cn1sc(=O)n(Cc2ccccc2)c1=O | 92 |
| O=S(=O)(c1cccc2cnccc12)N1CCCNCC1 | 80 |
| Nc1ncnc2c1cnn2-c1ccccc1 | 95 |
| Cc1cc(C)c(/C=C2\C(=O)Nc3ccccc32)[nH]1 | 101 |
| Cn1c2ccccc2c2c3c(c4c5ccccc5n(CCC#N)c4c21)CNC3=O | 44 |
| CCOC(=O)c1c(C)[nH]c(/C=C2\C(=O)Nc3ccccc32)c1C | 96 |
| COc1cc2c(cc1OC)-c1n[nH]c(Nc3cccc(F)c3)c1C2 | 103 |
| NC(=O)Nc1sc(-c2ccc(F)cc2)cc1C(N)=O | 67 |
| Oc1cccc(-c2nc(N3CCOCC3)c3oc4ncccc4c3n2)c1 | 119 |
